A word on the AC50: it is the concentration giving half of the maximal activity seen.

Activity calls are given as the source filed them. How the source made its calls: active means hit-call score of the fitted dose curve at least 0.9, where 1 is the maximum; inactive means score below 0.9.

The text below walks through data of PubChem BioAssay (EPA / NIEHS).

Read-out in experiment [1]: TIMP metallopeptidase inhibitor 1 (TIMP1), TIMP1 (gene 7076)
Briefly: BSK_hDFCGF_TIMP1: BioMAP Diversity Plus: hDFCGF Assay for TIMP metallopeptidase inhibitor 1 (TIMP1) Biomarker Activity (AID 2283062). To be noted: primary human foreskin fibroblasts; actives raise or lower the signal. A digest of the protocol:
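Fibroblasts from human foreskin are treated with test chemical and harvested at 24 h. TIMP-1 is quantified by ELISA, and gain or loss of signal is scored against DMSO.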

Read-out in experiment [2]: Monokine induced gamma interferon (MIG), CXCL9 (gene 4283)
Briefly: BSK_hDFCGF_MIG: BioMAP Diversity Plus: hDFCGF Assay for Monokine induced gamma interferon (MIG) Biomarker Activity (AID 2283063). The conditions noted are these: primary human foreskin fibroblasts; actives raise or lower the signal. A digest of the protocol: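 MIG signal, determined by ELISA, reflects 24 h chemical exposure of human skin primary fibroblasts. DMSO serves as negative control and baseline.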

Read-out in experiment [3]: Matrix Metallopeptidase 1 (MMP1), MMP1 (gene 4312)
Briefly: BSK_hDFCGF_MMP1: BioMAP Diversity Plus: hDFCGF Assay for Matrix Metallopeptidase 1 (MMP1) Biomarker Activity (AID 2283064). To be noted: primary human foreskin fibroblasts; actives raise or lower the signal. A digest of the protocol:
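ELISA read-out of MMP1 from human foreskin fibroblasts (primary skin cells), 24 h post-dose. Gain or loss of signal was fitted bidirectionally versus DMSO negative control; cytotoxicity was checked by SRB in parallel cultures.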

Read-out in experiment [4]: Vascular cell adhesion molecule 1 (VCAM1), VCAM1 (gene 7412)
Briefly: BSK_hDFCGF_VCAM1: BioMAP Diversity Plus: hDFCGF Assay for Vascular cell adhesion molecule 1 (VCAM1) Biomarker Activity (AID 2283065).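 On AC50: VCAM-1 protein level quantified by ELISA after 24 h chemical exposure.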 The conditions noted are these: primary human foreskin fibroblasts; actives raise or lower the signal. A digest of the protocol:
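Cells are dosed, cultured for 24 h, then VCAM-1 is quantified by ELISA; signal increases and decreases are both fitted relative to DMSO.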

Read-out in experiment [5]: Plasminogen activator inhibitor-1 (PAI1), SERPINE1 (gene 5054)
Briefly: BSK_hDFCGF_PAI1: BioMAP Diversity Plus: hDFCGF Assay for Plasminogen activator inhibitor-1 (PAI1) Biomarker Activity (AID 2283066). The conditions noted are these: primary human foreskin fibroblasts; actives raise or lower the signal. In outline:
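ELISA readout of PAI-1 from primary human skin fibroblast cultures, 24 h after compound addition. Gain or loss of signal was fitted bidirectionally against DMSO baseline.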

Read-out in experiment [6]: Intercellular Adhesion Molecule 1 (ICAM1), ICAM1 (gene 3383)
Briefly: BSK_KF3CT_ICAM1: BioMAP Diversity Plus: KF3CT Assay for Intercellular Adhesion Molecule 1 (ICAM1) Biomarker Activity (AID 2283067). The conditions noted are these: primary human keratinocytes with fibroblasts; actives raise or lower the signal. In outline: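 Dose the keratinocyte/fibroblast co-culture, wait 24 h, measure ICAM-1 by ELISA, then fit increases or decreases against DMSO. Cytotoxicity is checked in parallel cultures by SRB total-protein staining.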

Read-out in experiment [7]: Interferon-gamma inducible Protein 10 (IP10), CXCL10 (gene 3627)
Briefly: BSK_KF3CT_IP10: BioMAP Diversity Plus: KF3CT Assay for Interferon-gamma inducible Protein 10 (IP10) Biomarker Activity (AID 2283068). The conditions noted are these: primary human keratinocytes with fibroblasts; actives raise or lower the signal. In outline:
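Signal is secreted/surface IP-10 by ELISA in a human primary skin co-culture of keratinocytes and foreskin fibroblasts, taken 24 h post-dosing; DMSO served as negative control.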

Read-out in experiment [8]: Interleukin-1 alpha (IL1a), IL1A (gene 3552)
Briefly: BSK_KF3CT_IL1a: BioMAP Diversity Plus: KF3CT Assay for Interleukin-1 alpha (IL1a) Biomarker Activity (AID 2283070). To be noted: primary human keratinocytes with fibroblasts; actives raise or lower the signal. In outline:
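Primary skin co-culture (keratinocytes, foreskin fibroblasts), 24 h exposure; ELISA for IL-1a; bidirectional curve fit vs DMSO.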

Read-out in experiment [9]: TIMP metallopeptidase inhibitor 2 (TIMP2), TIMP2 (gene 7077)
Briefly: BSK_KF3CT_TIMP2: BioMAP Diversity Plus: KF3CT Assay for TIMP metallopeptidase inhibitor 2 (TIMP2) Biomarker Activity (AID 2283071). To be noted: primary human keratinocytes with fibroblasts; actives raise or lower the signal. A digest of the protocol:
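ELISA readout of TIMP-2 in keratinocyte plus foreskin fibroblast co-cultures (human skin primary cells), 24 h post-dose. Gain or loss of signal fitted relative to DMSO.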

Read-out in experiment [10]: Transforming growth factor beta 1 (TGFb1), TGFB1 (gene 7040)
Briefly: BSK_KF3CT_TGFb1: BioMAP Diversity Plus: KF3CT Assay for Transforming growth factor beta 1 (TGFb1) Biomarker Activity (AID 2283072). To be noted: primary human keratinocytes with fibroblasts; actives raise or lower the signal. A digest of the protocol: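 Read-out: ELISA for TGF-b1 in keratinocyte/foreskin fibroblast human skin co-culture, 24 h after dosing; bidirectional curve fit vs DMSO baseline; gain or loss of signal scored.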

Read-out in experiment [11]: C-C motif chemokine 2 (Homo sapiens) (UniProt P13500)
Briefly: BSK_KF3CT_MCP1: BioMAP Diversity Plus: KF3CT Assay for Monocyte Chemoattractant Protein 1 (MCP1/CCL2) Biomarker Activity (AID 2283073). The conditions noted are these: primary human keratinocytes with fibroblasts; actives raise or lower the signal. In outline: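 Keratinocytes and foreskin fibroblasts were co-cultured, dosed with chemical, and sampled 24 h later. MCP-1 was quantified by ELISA, and the endpoint was analyzed with bidirectional fitting using DMSO as negative control.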

Read-out in experiment [12]: Matrix Metallopeptidase 9 (MMP9), MMP9 (gene 4318)
Briefly: BSK_KF3CT_MMP9: BioMAP Diversity Plus: KF3CT Assay for Matrix Metallopeptidase 9 (MMP9) Biomarker Activity (AID 2283074).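 On AC50: MMP9 protein level quantified by ELISA in the co-culture.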 To be noted: primary human keratinocytes with fibroblasts; actives raise or lower the signal. In outline: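 ELISA read-out of MMP-9 at 24 h post-dosing in a co-culture of human skin keratinocytes and foreskin fibroblasts. Gain or loss of signal was fitted in both directions against DMSO.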

Read-out in experiment [13]: urokinase plasminogen activator (uPA), PLAU (gene 5328)
Briefly: BSK_KF3CT_uPA: BioMAP Diversity Plus: KF3CT Assay for urokinase plasminogen activator (uPA) Biomarker Activity (AID 2283075). To be noted: primary human keratinocytes with fibroblasts; actives raise or lower the signal. In outline:
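Skin co-culture (keratinocytes + foreskin fibroblasts), human primary; 24 h post-dose; uPA by ELISA; gain/loss fit vs DMSO baseline.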

Read-out in another experiment: CD40, CD40 (gene 958)
Briefly: BSK_LPS_CD40: BioMAP Diversity Plus: LPS Assay for CD40 Biomarker Activity (AID 2283076). The conditions noted are these: primary human HUVEC with PBMC; actives raise or lower the signal. A digest of the protocol: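 CD40 signal, measured by ELISA, is fitted in both directions relative to DMSO vehicle. The system is an LPS-driven human vascular primary co-culture of endothelial cells and PBMC, sampled 24 h after compound addition.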

Read-out in experiment [14]: E-selectin (Homo sapiens) (UniProt P16581)
Briefly: BSK_LPS_Eselectin: BioMAP Diversity Plus: LPS Assay for Eselectin Biomarker Activity (AID 2283077). The conditions noted are these: primary human HUVEC with PBMC; actives raise or lower the signal. In outline:
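Signal of E-selectin, detected by ELISA, served as the endpoint; cells were umbilical vein endothelium with PBMC, read 24 h after treatment. DMSO defined baseline, and both increases and decreases were fitted.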

Read-out in experiment [15]: Interleukin-8 (IL8), CXCL8 (gene 3576)
Briefly: BSK_LPS_IL8: BioMAP Diversity Plus: LPS Assay for Interleukin-8 (IL8) Biomarker Activity (AID 2283078). To be noted: primary human HUVEC with PBMC; actives raise or lower the signal. In outline:
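Endothelial cells and PBMC from human donors are co-cultured, treated with chemicals and LPS, then assayed for IL-8 by ELISA after 24 h. Parallel SRB staining (0.1% SRB after 10% TCA fixation, 560 nm) flags cytotoxicity.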

Experiment [16] can be described thus: BSK_LPS_SRB: Viability Assessment in the BioMAP Diversity Plus: LPS Assay (AID 2283079).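 Further: total protein by sulforhodamine B absorbance as a cytotoxicity measure; measured one day after compound addition.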 To be noted: primary human HUVEC with PBMC. A digest of the protocol:
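Overt cytotoxicity was gauged by sulforhodamine B total-protein staining in a primary human vascular endothelial and mononuclear cell co-culture 24 h post-dosing. Activity was fitted in both directions relative to DMSO.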

Read-out in experiment [17]: Interleukin-1 alpha (IL1a), IL1A (gene 3552)
Briefly: BSK_LPS_IL1a: BioMAP Diversity Plus: LPS Assay for Interleukin-1 alpha (IL1a) Biomarker Activity (AID 2283080). The conditions noted are these: primary human HUVEC with PBMC; actives raise or lower the signal. In outline: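 Measured: IL-1 alpha via ELISA at 24 h in LPS-activated human umbilical vein endothelium–PBMC co-culture. Baseline: DMSO, bidirectional fitting.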

Experiment [18] can be described thus: BSK_KF3CT_SRB: Viability Assessment in the BioMAP Diversity Plus: KF3CT Assay (AID 2283069). The conditions noted are these: primary human keratinocytes with fibroblasts. In outline: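 SRB read-out at 560 nm (0.1% stain, TCA-fixed cells) gauges overt cytotoxicity in a human skin keratinocyte–fibroblast co-culture 24 h post-dosing. Signal change was fitted bidirectionally relative to DMSO control.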

Sequence of E-selectin (Homo sapiens) (P16581 whole entry, looked up): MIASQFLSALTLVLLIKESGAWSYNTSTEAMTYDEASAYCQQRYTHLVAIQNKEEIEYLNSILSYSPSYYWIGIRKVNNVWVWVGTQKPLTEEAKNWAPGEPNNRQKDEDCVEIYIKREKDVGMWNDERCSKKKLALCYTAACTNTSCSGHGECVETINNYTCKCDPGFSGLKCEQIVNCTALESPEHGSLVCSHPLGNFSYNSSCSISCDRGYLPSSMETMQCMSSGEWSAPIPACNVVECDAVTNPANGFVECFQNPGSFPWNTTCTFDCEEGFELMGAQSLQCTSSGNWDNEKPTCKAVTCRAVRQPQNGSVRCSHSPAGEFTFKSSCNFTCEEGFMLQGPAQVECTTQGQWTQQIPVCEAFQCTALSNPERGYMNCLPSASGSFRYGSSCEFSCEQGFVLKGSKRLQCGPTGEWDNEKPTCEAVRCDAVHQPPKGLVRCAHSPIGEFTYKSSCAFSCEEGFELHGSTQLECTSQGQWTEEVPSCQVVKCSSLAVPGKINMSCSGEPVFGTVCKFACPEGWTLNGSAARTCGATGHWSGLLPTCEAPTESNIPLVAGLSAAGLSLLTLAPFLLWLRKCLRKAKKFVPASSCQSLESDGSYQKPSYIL

With `O=NN(c1ccccc1)c1ccccc1`, the result in experiment [1], in experiment [2], in experiment [3], in [4], in experiment [5] and in [6] was inactive. Also, the outcome in [7], in experiment [8], in experiment [9], in experiment [10], in experiment [11] and in experiment [12] was inactive. Also, the outcome in experiment [13] is “inactive”; in the experiment with CD40, CD40 (gene 958) it was “inactive”; in experiment [14] it was “inactive”; in experiment [15], “inactive”; in experiment [16], “inactive”; in experiment [17] it was “inactive”.

Turning to `ClC(Cl)=C(c1ccc(Cl)cc1)c1ccc(Cl)cc1`, the AC50 in experiment [1] was 30 µM (active); in [2], 27.8 µM (active); in [3] it was 31.6 µM (active); in experiment [4] it was 14.1 µM (active); in [5], 16.6 µM (active); in [6], 20 µM (active). Besides, the AC50 is 30.2 µM (active) in experiment [7]; 27.9 µM (active) in experiment [8]; 27 µM (active) in [9]; 32.6 µM (active) in experiment [10]; 20 µM (active) in experiment [11]; 20 µM (active) in experiment [12]. Also, the AC50 in experiment [13] is 38.7 µM (active); in the experiment with CD40, CD40 (gene 958), 29.8 µM (active); in [14] it was 30.6 µM (active); in [15], 32.1 µM (active); in [17], 26.6 µM (active).

With `c1cc2ccc3cccc4ccc(c1)c2c34`, the outcome in [1], in experiment [3], in experiment [4], in experiment [5], in experiment [6] and in experiment [7] was inactive. Moreover, the outcome in experiment [18], in experiment [8], in [9], in [10], in experiment [11] and in [12] was inactive. Further, the outcome in [13] was “inactive”; with CD40, CD40 (gene 958), “inactive”; in experiment [14], “inactive”; in experiment [15], “inactive”; in [16] it was “inactive”; in [17], “inactive”.

`C1CC2OC2CC1C1CO1` (stereo unspecified): the outcome in experiment [1], in experiment [2], in experiment [3], in experiment [4], in [5] and in experiment [6] was inactive. In addition, the result in experiment [7], in experiment [8], in experiment [9], in [10], in experiment [11] and in experiment [12] was inactive. Also, the outcome in experiment [13], in [14], in [15], in [16] and in experiment [17] was inactive.

Regarding `Cc1cc2c3c(c1)C(c1ccccc1)=N[C@@H](NC(=O)c1ccncc1)C(=O)N3CC2`, the result in experiment [1], in [2], in experiment [4], in [6], in experiment [7] and in experiment [8] was inactive. Further, the outcome in [9], in experiment [10], in [11], in experiment [12], in [13] and in experiment [14] was inactive. Also, the result in experiment [15] and in [16] was inactive. Moreover, the half-maximal activity concentration (AC50) in experiment [3] is 14 µM (active); in experiment [5], 5.53 µM (active); in experiment [17], 3.97 µM (active).

With `C=CC(N)=O`, the outcome in [1], in [2], in experiment [3], in [4], in experiment [5] and in experiment [6] was inactive. Besides, the outcome in [7], in [18], in experiment [8], in experiment [9], in experiment [10] and in experiment [11] was inactive. Besides, the outcome was “inactive” in experiment [12]; “inactive” in [13]; “inactive” with CD40, CD40 (gene 958); “inactive” in [14]; “inactive” in [15]; “inactive” in experiment [16]. Besides, in [17], the result was inactive.
